MARV entry inh = blocks Marburg virus binding or cell entry; Marburg virus pseudotype entry/binding inhibition, cell-based; Potency, µM (doses to about 49.2 µM), without a hit: at the top dose activity change, negative = inhibition, most hits filed as inhibitors; actives 6.5% (n = 18,000)
Lassa entry = blocks Lassa virus binding or cell entry. actives 4.1% (n = 18,000). Potency, µM (top dose mostly 49.2 µM), inactives show at the highest dose activity change, negative = inhibition, actives largely listed as inhibitors. Lassa virus pseudotyped entry inhibition, cell-based qHTS
Numbers without * were called inactive; ? = inconclusive; · = no result given; ! = not confirmed by another sample; [ ] = another dose, or the depositor's remark. An excerpt weighted towards active compounds, which were near 7.1% of everything screened. The call rests on the fitted dose curve; tested in HEK293 cells. On the % scale 0 is the no-effect control and ±100 the full control effect; potency means the concentration at half of the fitted maximal effect.

SMILES	MARV entry inh	Lassa entry
COC(=O)C1=C(C)N(Cc2ccccc2)C(=NCC2CC2)NC1c1ccccc1 (centres undefined)	-1%[8.59 µM]	-12%[8.59 µM]
CN1C[C@H](C(=O)N[C@@]2(C)O[C@@]3(O)C4CCCN4C(=O)C(Cc4ccccc4)N3C2=O)C[C@H]2c3cccc4[nH]cc(c34)C[C@H]21 (some centres undefined)	-22%	-10%
CN1[C@@H](CC(=O)c2ccccc2)CCC[C@H]1C[C@H](O)c1ccccc1	28µM*	?
CCn1cc(C(=O)O)c(=O)c2cc(F)c(N3CCNCC3)cc21	-1%	-16%
COCCNc1nc(-c2ccccc2CN(C)C)nc2ccccc12	13µM*	-24%
CN(C)CCOc1ccc(-c2cc(-c3ccc4c(c3)CCC4=NO)c(-c3ccncc3)o2)cc1	2µM*	·
C(=C\c1nc(-c2ccccc2)oc1Nc1ccc2ccccc2c1)/c1ccccc1	29%	6%
N#C/C(=C\c1ccc(O)c(O)c1)C(=O)NCCCNC(=O)/C(C#N)=C/c1ccc(O)c(O)c1	-31%	-21%
S=C(S)O[C@@H]1C[C@@H]2C[C@H]1[C@@H]1CCC[C@H]21	12%	3%
O=c1cc(-c2ccccc2)oc2cc(O[C@@H]3O[C@H](CO)[C@@H](O)[C@H](O)[C@H]3O)c(O)c(O)c12	3.5µM*	-22%
COC(=O)CCCC1=CC2=CC(=O)C(C)(OC(=O)CCc3ccccc3)C(=O)C2=CO1 (centres undefined)	5%	7%
COC/C=C/C1=CC2=CC(=O)C(C)(OC(=O)C3CCCC3)C(=O)C2=CO1 (centres undefined)	-4%	4%
OCCN1CCN(CC/C=C2/c3ccccc3Sc3ccc(Cl)cc32)CC1	?	-28%[17.8 µM]
Cc1ccc2[nH]c(C(=O)NCc3nc(-c4cccc(NC(=O)c5cc(C)oc5C)c4)oc3C)cc2c1	?	-10%
O=C1C=C2C=C[C@@H]3C[C@@]2(O1)[C@H]1CCCCN31	14µM*	?
COCCN1C(=O)C2=C(C1=O)C1N(C)c3ccccc3[C@@]13C[C@@H](CO)N(C(=O)c1ccc(Br)cc1)C3=N2 (some centres undefined)	-7%[8.59 µM]	-5%[8.59 µM]
CC(=O)O[C@H]1C[C@@H](O[C@@H]2[C@H](C)O[C@H](O[C@@H]3[C@H](C)O[C@H](O[C@@H]4CC[C@@]5(C)[C@@H](CC[C@]6(C)[C@]5(C)C[C@H](O)[C@]5(C)[C@@H](C7=CC(=O)OC7)CC[C@@]56O)C4)C[C@@H]3O)C[C@@H]2O)O[C@@H](C)[C@H]1O[C@H]1O[C@@H](CO)[C@@H](O)[C@@H](O)[C@@H]1O	0.89µM*	0.89µM*
CCCCC[C@H](O)CC(=O)CCc1ccc(O)c(OC)c1	1%	-9%
C=C(C)CN1CC[C@@]23c4c5ccc(O)c4O[C@H]2c2[nH]c4ccccc4c2C[C@]3(O)[C@@H]1C5	22µM*	?
O=C(Oc1ccccc1)c1cccc(C(=O)Oc2ccccc2)c1	15%[107 µM]	-9%[107 µM]
CN(C)CCCn1c(-c2nonc2N)nc2cnccc21	?	-12%
CCCC1COC(Cn2cncn2)(c2ccc(Cl)cc2Cl)O1 (centres undefined)	11µM*	13µM*
C[C@H]1CCCC(=O)CCC/C=C/c2c(O)cc(O)cc2C(=O)O1	-30%	-16%
Clc1ccc2c(c1)CCc1cccnc1C2=C1CCNCC1	10µM*	25µM*
CC1=C(/C=C/C(C)=C/C=C/C(C)=C/C(=O)Nc2ccc(O)cc2)C(C)(C)CCC1	?	7.1µM*!
SMILES	MARV entry inh	Lassa entry
COC1=C2C[C@@H](C)C[C@H](OC)[C@H](O)[C@@H](C)/C=C(\C)[C@H](OC(N)=O)[C@@H](OC)/C=C\C=C(/C)C(=O)NC(=CC1=O)C2=O	16µM*	18µM*
CCn1c(-c2nonc2N)nc2cncc(C(=O)N3CCNCC3)c21	5%	-55%
Cc1noc(C)c1-c1nc(N2CCNCC2)c2ccccc2n1	?	5%
O=C(NCC1Cc2cccc(-c3cnccn3)c2O1)c1ccc(F)c(Cl)c1 (centres undefined)	11µM*	2%
O=S(=O)(CCc1ccccc1)c1nc2ccccc2s1	2%	-5%
Cc1cccc(CNc2ncnc3ccc(-c4ccc5c(c4)OCO5)cc23)c1	2%	-14%
CCOC(=O)C1=C(C)NC(C)=C(C(=O)OC)[C@H]1c1cccc([N+](=O)[O-])c1	?	-6%
CC(=O)N[C@@H](CSC/C=C(\C)CCC=C(C)C)C(=O)O	17%	4%
CC1CC[C@@]2(OC1)OC1CC3C4CC[C@@H]5CC(O)CC[C@@]5(C)C4CC[C@]3(C)C1C2C (some centres undefined)	17%	-2%
C=C1C2CC[C@@]3(C)C(c4ccoc4)OC(=O)C[C@@]13OC1CC(=O)C(C)(C)C(CC(=O)OC)[C@]12C (some centres undefined)	-8%	-19%
COc1cc(=O)n2c(c1C(=O)N(C)Cc1nonc1C)CCN(Cc1ccccc1Cl)CC2	-12%	?
COc1ccc(C2NC(=S)N3C(c4ccc(OC)c(OC)c4)NC(=S)N23)cc1OC (centres undefined)	-31%	?
C=CCc1ccc(O)c(OC)c1	-6%	7%
Oc1cc2c(cc1O)[C@H]1c3ccc(O)c(O)c3OC[C@@]1(O)C2	?	-14%
c1ccc(-c2[nH]ncc2-c2ccnc(-c3ccc(OCCN4CCOCC4)cc3)c2)nc1	-19%	-14%
COc1ccc(CCN(C)Cc2cc(-c3cncnc3)ccc2O)cc1OC	-13%	-10%
Cc1ccc(S(=O)(=O)/C=C\C#N)cc1	10µM*	16µM*
OCCNCCCOc1cccc(Cl)c1Cl	6.3µM*	?
CN(C)CCCc1cc(C(=O)Nc2ccc(-c3ccncc3)cc2)ccc1O	6.3µM*	35µM*!
CCCCCCCCCCCCCCSCC(=O)O	13%	-4%
COC(=O)c1cc(CNC(=O)c2ccccn2)cc(NC(=O)c2ccccc2OC)c1	-27%	-27%
CN(C)CC/C=C1/c2ccccc2Sc2ccc(Cl)cc21	18µM*	?
CC(=O)Oc1cccc(O)c1	-11%	-3%
CC(C)(C)OC(=O)N1CCCC(C(=O)Nc2ccc(C(=O)N3CCCCC3)cc2)C1 (centres undefined)	-15%	4%
Cc1nc(N=Nc2cc(S(=O)(=O)O)c3cc([N+](=O)[O-])cc(S(=O)(=O)O)c3c2)c(COP(=O)(O)O)c(C=O)c1O	?	35%
SMILES	MARV entry inh	Lassa entry
CCC(=C(CC)c1ccc(O)cc1)c1ccc(O)cc1	?	6.3µM*
COc1cc2oc(=O)ccc2cc1O	10%	-13%
CC12CCC3c4ccc(O)cc4CCC3C1CCC2O (centres undefined)	4%	?
CN(C)c1ccc(-c2nc(N(C)Cc3ccco3)c3ccccc3n2)cc1	?	29%
COCOc1cc(OC)ccc1C(=O)/C=C/c1cccc(C(F)(F)F)c1	-17%	-13%
O=C1NC(=O)c2cc(Nc3ccccc3)c(Nc3ccccc3)cc21	?	11µM*
CC/C(=C(/c1ccccc1)c1ccc(OCCN(C)C)cc1)c1ccccc1	3.2µM*	·
C/C=C1\NC(=O)[C@H]2CSSCC/C=C/[C@H](CC(=O)N[C@H](C(C)C)C(=O)N2)OC(=O)C(C(C)C)NC1=O (some centres undefined)	1.1µM*	3.2µM*
Cc1ccn(CCC(=O)N2CCOc3ccc(C(O)C4CCCCC4)cc3C2)n1 (centres undefined)	?	8%
